Assay results taken from publication PMC5540273 (PLoS ONE, 2017).
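Note: kd values determined as follow-up on hits from a single-replicate KINOMEscan panel screen.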

These compounds were tested on T1, TRKC.
T1 construct: gene NTRK3
`COC(=O)c1cccc(NC(=O)NC2CCN(c3ccnc(Nc4ccc(OC)cc4)n3)C2)c1` (centres unmarked) [GSK1379746] gave a Kd of 1000 nM.
In the case of `COC(=O)c1cccc(NC(=O)NC2CCN(c3ccnc(Nc4ccc(F)cc4)n3)C2)c1` (centres unmarked) [GSK1379725], the Kd is reported as 340 nM.
`CC(=O)c1cccc(NC(=O)NC2CCN(c3ccnc(Nc4ccc(F)cc4)n3)C2)c1` (centres unmarked) [GSK1379710] gave a Kd of 94 nM.

What follows are compounds tested on T2, VPS34.
T2 construct: gene PIK3C3
`Cc1ccccc1Cn1ccn2c(=O)cc(N3CCOCC3)nc12` [GSK2269905] showed a Kd of 180 nM.
Work on `O=C1NC(=O)C(c2ccc(Cl)cc2)=C1Nc1cccc(Cl)c1` [SB-317651] yielded a Kd of 300 nM.
For `Cc1c(Cn2c3ccccc3n3c(=O)cc(N4CCOCC4)nc23)cccc1C(F)(F)F` [GSK2306394], the Kd was > 10000 nM.
Work on `O=c1cc(N2CCOCC2)nc2n(Cc3ccccc3F)ccn12` [GSK2297428] yielded a Kd of 68 nM.
`O=c1cc(N2CCOCC2)nc2n(Cc3cccc(Cl)c3Cl)c3ccccc3n12` [GSK2299009] showed a Kd of 470 nM.
